From PubChem BioAssay
Compounds with a hit are over-represented: about 6% of the library has one in this group of screens.
D1 agonist: human D1 receptor agonism; HEK293 T-REx D1 cells, calcium flux, agonist mode; activation, % at 2 µM; 1% of 360,000 active; AID 504660; in the data active = activation above about 30%
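Inducible HEK293 T-REx D1 cells, force-coupled to calcium signalling, were plated at 4000 cells/well with tetracycline and held overnight at 30 C. After no-wash calcium dye loading, compound-evoked calcium rise over 180 s flagged agonists.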
D1 antag: blocks dopamine activation of the human D1 receptor | P21728 | HEK293 TREx D1 cells, calcium flux, dopamine EC80; stronger effect = lower value | activity change, negative = inhibition, % at 10 µM | 3.2% of 360,000 active; in the data active = activity change below about -30%
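Antagonism measured as reduced calcium response to an EC80 dopamine addition following 180 s compound pre-read; cells were inducible HEK293 Trex D1 plated overnight at 30 C, read kinetically at 1 cycle/sec.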
D3 ag: activates the human D3 dopamine receptor; D3R DiscoveRx beta-arrestin cells, luminescence, 90 min; max activation, %; 0.58% of 410,000 active; AID 652048; in the data active = max activation above about 30%
Target sequence (P35462 whole entry, looked up): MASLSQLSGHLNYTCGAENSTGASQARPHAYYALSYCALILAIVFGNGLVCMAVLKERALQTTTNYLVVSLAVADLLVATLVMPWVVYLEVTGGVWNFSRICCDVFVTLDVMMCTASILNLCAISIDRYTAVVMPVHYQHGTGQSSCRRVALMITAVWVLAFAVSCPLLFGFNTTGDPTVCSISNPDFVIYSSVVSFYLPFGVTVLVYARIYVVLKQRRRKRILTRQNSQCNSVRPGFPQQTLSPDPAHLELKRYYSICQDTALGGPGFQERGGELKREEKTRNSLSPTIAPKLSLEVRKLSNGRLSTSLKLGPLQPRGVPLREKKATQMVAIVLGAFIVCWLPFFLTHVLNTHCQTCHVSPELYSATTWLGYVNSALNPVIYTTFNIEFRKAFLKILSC
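Agonist-mode cell screen: cells plated at 1500/well and incubated overnight at 37 °C, then exposed to library compounds for 90 min at 37 °C. Detection reagent was added for 30–60 min at room temperature, and luminescence was read.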
D1 potentiator: enhances dopamine response at the human D1 receptor. HEK293 TREx D1 cells, calcium flux, dopamine EC20 potentiation. potentiation, % at 10 µM. 0.036% of 360,000 active; in the data active = potentiation above about 30%
D3 antag: blocks the human D3 dopamine receptor; D3R cells, DiscoveRx beta-arrestin luminescence, antagonist mode; stronger effect = lower value; P35462; max response, negative = inhibition, %; 2.5% of 360,000 active; in the data active = max response below about -50%; inconclusive = no clear call, values can overlap the other calls
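Cells expressing the human receptor were seeded at 1500 cells/well, incubated overnight at 37 degrees C in 5% CO2, then exposed to library compounds with dopamine controls for 90 minutes at 37 degrees C before luminescent detection.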
Each line names hits and unclear results; the compound was inactive in the other large screens; ! = not confirmed by another sample.

C=C1SC(Nc2c(C)cccc2C)=NC12CCCCC2	none
CSCC[C@H](NC(=O)[C@H](Cc1ccccc1)n1c(=O)[nH]c2ccccc2c1=O)C(=O)N1CCC(C(=O)O)CC1	D3 ag 31.8
O=C(O)c1cc(-c2ccc(/C=c3\sc4nc5ccc(Br)cc5n4c3=O)o2)ccc1Cl	D1 agonist 36.4 (no result: D3 ag, D3 antag)
Cn1nnc2c(N3CCN(c4ccc(F)cc4)CC3)ncnc21	none (no result: D1 antag, D3 antag)
COc1ccc(C)cc1-n1nnnc1SCC(=O)NC(=O)NCc1ccco1	D1 antag -37
COC(=O)c1sc(NC(=O)c2c(-c3ccccc3)noc2C)nc1C	none
CC(=O)N1N=C(c2ccc(Cl)cc2)OC1c1ccc(C(C)C)cc1 (configuration not stated)	none
O=C1NC[C@H](CCCCN2C[C@H](Cc3ccc(O)cc3)N(Cc3ccccc3)C(=O)C2=O)N(CCc2ccc(O)cc2)C1=O	D3 ag 36.5 (no result: D1 agonist, D1 antag, D1 potentiator)
O=C(CCc1ccccc1)NC(=S)Nc1ccccc1[N+](=O)[O-]	D1 antag -34, D3 antag inconclusive
Nn1cnc2c([nH]c3ccccc32)c1=O	D1 antag -31.9
Cc1ccc(SCC(=O)Nc2ccc(O)c(-c3nc4cc(C)ccc4o3)c2)cc1	D1 antag -83 (no result: D3 antag)
CC(=O)N(c1ccc(Cl)cc1)c1c[nH]c2ccccc12	D3 antag -67
N#Cc1ccccc1S(=O)(=O)N1CCCC(c2nc3c(nnn3Cc3cccc(Cl)c3)c(=O)[nH]2)C1 (configuration not stated)	none (no result: D3 antag)
Nc1nc(-c2ccc(Cl)cc2)c(N=Nc2ccc(S(=O)(=O)N3CCOCC3)cc2)s1	D3 antag -54
Cc1nn(-c2ccccc2)c2nc(=O)n(-c3ccccc3)cc12	D3 antag -65
COc1ccc(C(=S)N2CCN(c3cccc(Cl)c3)CC2)cc1	D1 antag -33!
CCOc1ccccc1Nc1nnc(-c2cc3cc(OC)ccc3oc2=O)s1	D1 agonist 56 (no result: D3 antag)
Cc1c(C(=O)OC(C)C)sc(NC(=O)C2c3ccccc3Oc3ccccc32)c1C(=O)OC(C)C	none (no result: D3 antag)
COc1ccc(-c2ccc(CNCCCSc3nnnn3C)o2)cc1Cl	D1 agonist 37 (no result: D3 antag)
COc1cc(C(=O)N2CCC(C(=O)Nc3cccc(C(C)=O)c3)CC2)cc(OC)c1OC	D3 antag -53.2
O=C(COc1ccccc1Cl)NC(=S)Nc1ccc(CN2CCOCC2)cc1	none
C/C(=N\NC(=O)c1c(Cl)c(C)nn1C)c1ccc(NC(=O)COc2ccc(Cl)cc2C)cc1	D1 antag -41
CCCOc1ccc(CNC(=O)c2ccc3c(c2)N(CC)CCS3)cc1	D3 antag -65
CCN1C(=O)C(Cc2nc3ccccc3c(=O)n2-c2cccc(C)c2)c2ccccc21 (configuration not stated)	none (no result: D3 antag)
CCc1nc(N)c(C#N)c(-c2ccc(F)cc2)c1C	none
O=C(CSc1nc2ccccc2nc1Cc1ccc(Cl)cc1)N1CCc2ccccc21	none (no result: D3 antag)
c1ccc(OCCN2CCN(C(c3ccccc3)c3ccccc3)CC2)cc1	D3 antag -89
O=C(c1cccnc1)N1CCN(Cc2ccccc2Br)CC1	D3 antag -60.2
COc1cc(O)cc(O)c1C(=O)/C=C/c1ccccc1	none
COc1cc(-c2cc(C(=O)Nc3ccc(C)c(S(=O)(=O)N4CCOCC4)c3)c3ccccc3n2)cc(OC)c1OC	D3 ag 33 (no result: D1 agonist, D1 antag, D1 potentiator)
O=C(C[n+]1ccccc1)N/N=C/c1cc(Br)cc(Br)c1O	D3 antag -165
O=C(CSc1n[nH]c(-c2ccc(F)cc2)n1)NCc1ccccc1Cl	none (no result: D3 antag)
COc1ccc(/C(C)=N/Nc2nc(C)c(C(C)=O)s2)cc1	D1 antag -33.0
COc1cc(S(=O)(=O)N2CCN(C)CC2)ccc1Cl	D3 antag -86.8
Cc1cn2c(=O)cc(COC(=O)COc3ccccc3C)nc2s1	D1 antag -30 (no result: D3 antag)
Cc1cc(Br)ccc1NC(=O)CCSc1ccccc1	none
C=CCn1c(SCC(=O)Nc2cc(C)on2)nc2sc(CC)cc2c1=O	D1 antag -41.9
O=C(Nc1ccc(Oc2ccccc2)cc1)c1ccc(F)c(S(=O)(=O)N2CCN(c3ccccc3F)CC2)c1	none (no result: D3 antag)
COCCCn1c(SCc2cccc(C(F)(F)F)c2)nc2cc(OC)c(OC)cc2c1=N	none
Cc1ccc(CSCCNC(=O)C2CCN(S(=O)(=O)Cc3ccccc3)CC2)cc1	none (no result: D3 antag)
CCOc1ccc(-n2c(C)nc3cc(C(=O)NCCN4CCOCC4)ccc32)cc1	none
C(=C\c1ccccc1)/CN1CCN(C(c2nnnn2C2CCCCC2)C2CC2)CC1 (configuration not stated)	none (no result: D1 agonist, D1 antag, D1 potentiator)
CC(C)Cc1nn2c(=O)cc(COC(=O)c3ccccc3NC(=O)c3ccccc3)nc2s1	none (no result: D3 antag)
CS(=O)(=O)c1ccc(C(=O)OCc2nnc(-c3ccccc3)o2)cc1[N+](=O)[O-]	D3 antag -60
CNC(=S)N1CCN(C(c2ccccc2)c2ccccc2)CC1	none
COCCc1nn2c(=O)cc(COC(=O)COc3ccccc3C)nc2s1	none (no result: D3 antag)
